M1 PAM: human CHRM1 positive allosteric modulation | actives 0.088% (n = 360,000) | CHO-K1 hM1, Fluo-8 calcium fluorescence, ACh EC20; 0% = ACh EC20, 100% = maximal ACh | activation, % at 3 µM | P11229 | AID 588819; in the data active means activation above about 19%, passing the limit was not always enough
Target sequence (P11229 whole entry, looked up): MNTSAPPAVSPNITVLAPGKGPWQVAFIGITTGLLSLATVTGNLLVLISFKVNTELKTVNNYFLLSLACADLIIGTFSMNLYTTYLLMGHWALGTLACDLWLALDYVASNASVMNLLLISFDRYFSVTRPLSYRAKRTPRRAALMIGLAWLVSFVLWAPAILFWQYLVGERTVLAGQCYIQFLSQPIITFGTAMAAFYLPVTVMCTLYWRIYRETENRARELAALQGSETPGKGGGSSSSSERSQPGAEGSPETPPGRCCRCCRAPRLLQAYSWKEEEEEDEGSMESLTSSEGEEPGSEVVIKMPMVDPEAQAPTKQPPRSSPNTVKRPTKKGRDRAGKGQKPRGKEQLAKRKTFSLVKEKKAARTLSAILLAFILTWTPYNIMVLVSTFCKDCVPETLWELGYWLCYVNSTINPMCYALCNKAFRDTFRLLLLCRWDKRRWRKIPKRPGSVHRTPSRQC
M1 antag: antagonists of human M1 muscarinic receptor | P11229 | CHO-K1 hM1, Fluo-8 calcium fluorescence, ACh EC80 antagonist | inhibition, % at 3 µM | actives 1.3% (n = 360,000);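 active means percent inhibition above its own plate's cutoff, namely the mean of that plate's compound wells plus 3 SD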;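 further: peak over basal fluorescence ratio during 140 s after agonist addition; 0% = ACh EC80 plus DMSO and 100% = DMSO alone without agonist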
CHO-K1 Ca antag: counter-screen for M1 antagonists: effect in parental CHO-K1 cells. ATP-induced calcium, Fluo-8 fluorescence. inhibition, % at 3 µM. actives 0.6% (n = 360,000);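 active means inhibition above a per-plate cutoff, the plate's mean sample inhibition plus 3 SD, cut at about 24% in these data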;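 further: 0% = DMSO plus EC80 ATP and 100% = DMSO alone without ATP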
CHRM1 agonist: human M1 muscarinic receptor agonism. CHO-K1 hM1, Fluo-8 calcium fluorescence, agonist mode; 0% DMSO, 100% acetylcholine EC100. activation, % at 3 µM. actives 0.33% (n = 360,000);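 active means activation above the run's mean compound activation plus 3 SD, cut at about 16% in these data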;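 further: peak over basal fluorescence ratio within a 140 s kinetic read after compound addition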
CHO-K1 Ca ag: nonselective activator or artifact in parental CHO-K1 cells; actives 0.48% (n = 360,000); activation, % at 3 µM; AID 602248; Fluo-8 calcium fluorescence; scaled to maximal ATP response, vehicle zero; in the data active means activation above about 15%;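 further: untransfected CHO-K1 host cells lacking M1 receptor as counterscreen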
CHO-K1 Ca PAM: nonselective activator or artifact in parental CHO-K1 calcium assay | ATP EC20, Fluo-8 calcium fluorescence; 0% at ATP EC20, 100% at ATP max | activation, % at 3 µM | actives 0.02% (n = 360,000);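 active means activation above the run cutoff, the mean activation of all test compounds plus 3 SD, cut at about 40% in these data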;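 further: peak over basal fluorescence ratio in a 140 s read after ATP addition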
* marks the source's active call; other numbers are inactive results. In the library only some 2.3% were active in any assay of this set; here they are far more common.

CN(C)CCC#CC1(O)c2ccccc2-c2ccccc21 was read as M1 PAM -29.2, M1 antag 66.0*, CHO-K1 Ca antag -0.9, CHRM1 agonist -8.7, CHO-K1 Ca ag 0.7 and CHO-K1 Ca PAM 9.4.
`CCOc1ccccc1OC(=O)c1ccco1` gave M1 PAM 3.1, M1 antag 11.6, CHO-K1 Ca antag 27.3*, CHRM1 agonist -1.4, CHO-K1 Ca ag -0.3 and CHO-K1 Ca PAM -5.7.
`COc1ccc(NS(=O)(=O)c2cc3c(cc2C)N(C)CCO3)cc1` gave M1 PAM -13.9, M1 antag 31.7*, CHO-K1 Ca antag 9.4, CHRM1 agonist 1.0, CHO-K1 Ca ag 6.7 and CHO-K1 Ca PAM -4.8.
Screening CCOc1ccccc1N1CCN(C(=S)NC(=O)C23CC4CC(CC(C4)C2)C3)CC1 returned M1 PAM -4.3, M1 antag -11.8, CHO-K1 Ca antag -7.5, CHRM1 agonist -7.0, CHO-K1 Ca ag 0.6 and CHO-K1 Ca PAM 25.5.
CCN1CCN(CCNC(=O)c2ccc3c(c2)N(Cc2ccc(F)cc2)C(=O)/C(=C/c2ccccc2)S3)CC1 was read as M1 PAM -7.5, M1 antag 3.7, CHO-K1 Ca antag -11.8, CHRM1 agonist -6.3, CHO-K1 Ca ag 2.0 and CHO-K1 Ca PAM 23.5.
For O=C(NC(c1ccccc1)c1ccccc1)C1CCCO1 (centres undefined) the results were M1 PAM 7.0, M1 antag -4.4, CHO-K1 Ca antag 3.8, CHRM1 agonist -1.9, CHO-K1 Ca ag 20.8* and CHO-K1 Ca PAM 5.2.
`C[C@H]1COc2cccc(N3CCC[C@@H]3CO)c2S(=O)(=O)N1` gave CHO-K1 Ca antag -10.5, CHO-K1 Ca ag 0.8 and CHO-K1 Ca PAM -8.6.
O=c1cc2c(nn1Cc1ccc(Cl)cc1)-c1ccccc1CC2 was read as M1 PAM 2.9, M1 antag 1.8, CHO-K1 Ca antag 4.8, CHRM1 agonist -2.1, CHO-K1 Ca ag -0.3 and CHO-K1 Ca PAM -2.2.
`C[C@H](CO)N1C[C@H](C)[C@@H](CN(C)Cc2ccc(C(=O)O)cc2)Oc2c(NS(=O)(=O)c3cn(C)cn3)cccc2C1=O` gave M1 PAM 8.8, M1 antag 4.1, CHO-K1 Ca antag -13.2, CHRM1 agonist -2.6, CHO-K1 Ca ag -0.1 and CHO-K1 Ca PAM -9.0.
`CC(C)(C)OC(=O)NC1CC2CCCC(C1)N2Cc1ccccc1` (centres undefined) gave M1 PAM -30.3, M1 antag 98.5*, CHO-K1 Ca antag -12.8, CHRM1 agonist -8.7, CHO-K1 Ca ag 0.3 and CHO-K1 Ca PAM 13.2.
CC(=O)c1ccc(N2C(=NC(=O)C3CCCCC3)SC3CS(=O)(=O)CC32)cc1 (centres undefined) was read as M1 PAM 7.4, M1 antag -10.9, CHO-K1 Ca antag -13.4, CHRM1 agonist -0.1, CHO-K1 Ca ag 1.7 and CHO-K1 Ca PAM 12.7.
For COc1cc2c(cc1NC(=O)C(C)OC(=O)C1CC(=O)N(Cc3ccco3)C1)oc1ccccc12 (centres undefined) the results were M1 PAM 0.9, M1 antag 0.4, CHO-K1 Ca antag 28.5*, CHRM1 agonist -2.4, CHO-K1 Ca ag -0.1 and CHO-K1 Ca PAM -5.6.
Screening O=C(NCC(c1ccco1)N1CCCC1)c1cccc(NS(=O)(=O)c2ccc(Br)cc2)c1 (centres undefined) returned M1 PAM -23.3, M1 antag 50.3*, CHO-K1 Ca antag -10.3, CHRM1 agonist -6.8, CHO-K1 Ca ag 1.6 and CHO-K1 Ca PAM 6.4.
For Oc1ccc(C[C@H]2CNC(=S)N2C[C@H]2CCCN2C[C@H](Cc2ccccc2)N2C[C@H](Cc3ccc(O)cc3)N(CCc3ccccc3)C2=S)cc1 the results were M1 PAM 11.3, M1 antag -16.0, CHO-K1 Ca antag 2.5, CHRM1 agonist -6.2, CHO-K1 Ca ag 0.7 and CHO-K1 Ca PAM 9.6.
`O=C(NNC(=S)NC(=O)c1ccc(Br)cc1)c1ccc([N+](=O)[O-])cc1` gave M1 PAM -10.1, M1 antag 6.0, CHO-K1 Ca antag 5.2, CHRM1 agonist 46.6*, CHO-K1 Ca ag 9.4 and CHO-K1 Ca PAM 1.8.
Screening CCN=C1SC(C(=O)Nc2ccc(Cl)c(Cl)c2)CC(=O)N1CC (centres undefined) returned M1 PAM -4.6, M1 antag 6.7, CHO-K1 Ca antag 4.7, CHRM1 agonist -0.9, CHO-K1 Ca ag 3.9 and CHO-K1 Ca PAM 13.0.
For Cc1cc(Br)ccc1N=C1NC(=O)CS1 the results were M1 PAM 10.5, M1 antag -13.8, CHO-K1 Ca antag -3.8, CHRM1 agonist -2.6, CHO-K1 Ca ag 0.6 and CHO-K1 Ca PAM 17.8.
Screening Cc1nc2ccccc2n1Cc1ccc(Br)cc1 returned M1 PAM -11.4, M1 antag 36.8, CHO-K1 Ca antag 30.6*, CHRM1 agonist 0.4, CHO-K1 Ca ag 11.2 and CHO-K1 Ca PAM -17.1.
For COc1cccc(N(C(=O)c2snc(C(N)=O)c2N)C(C(=O)NCC2CCCO2)c2ccc(F)cc2)c1 (centres undefined) the results were M1 PAM 10.5, M1 antag -15.3, CHO-K1 Ca antag -25.3, CHRM1 agonist -0.9, CHO-K1 Ca ag 2.6 and CHO-K1 Ca PAM 28.6.
For COc1cc(Br)cc(CN2CCN(C/C=C/c3ccccc3)CC2)c1O the results were M1 PAM -31.9, M1 antag 95.8*, CHO-K1 Ca antag -24.1, CHRM1 agonist -12.6, CHO-K1 Ca ag 3.5 and CHO-K1 Ca PAM 20.5.
Screening CC(CNS(=O)(=O)c1ccc2c(c1)NC(=O)CCS2)c1ccccc1 (centres undefined) returned M1 PAM 2.1, M1 antag -5.0, CHO-K1 Ca antag 2.4, CHRM1 agonist 0.0, CHO-K1 Ca ag 18.1* and CHO-K1 Ca PAM 5.2.
For Cc1nc2sc(C(c3ccccc3)N3CCN(CCO)CC3)c(O)n2n1 (centres undefined) the results were M1 PAM -8.2, M1 antag 15.6, CHO-K1 Ca antag 30.7*, CHRM1 agonist -3.9, CHO-K1 Ca ag 0.2 and CHO-K1 Ca PAM -4.8.
CCN(CC)S(=O)(=O)c1cccc(-c2nnc(SCCOc3ccccc3)o2)c1 was read as M1 PAM -4.2, M1 antag -15.0, CHO-K1 Ca antag 46.6*, CHRM1 agonist -0.5, CHO-K1 Ca ag 1.1 and CHO-K1 Ca PAM 7.3.

Screening results (PubChem BioAssay)
